In publication PMC5540273 (PLoS ONE, 2017):

Columns and labels:
Conditions in all cases: concentration: 1 μM, replicates: in singlicate; n = 1
PLK2 = test system: PLK2
PLK3 = test system: PLK3
PLK4 = test system: PLK4
PRKCD = test system: PRKCD
PRKCE = test system: PRKCE
PRKCH = test system: PRKCH
PRKCI = test system: PRKCI
PRKCQ = test system: PRKCQ
PRKD1 = test system: PRKD1
PRKD2 = test system: PRKD2
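Note: KINOMEscan kinase panel screen.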

Row | SMILES | %Inh (PLK2) | %Inh (PLK3) | %Inh (PLK4) | %Inh (PRKCD) | %Inh (PRKCE) | %Inh (PRKCH) | %Inh (PRKCI) | %Inh (PRKCQ) | %Inh (PRKD1) | %Inh (PRKD2)
1 | c1ccc(Oc2ccc(Nc3ccnc4cc(-c5ccc(CN6CCCCC6)o5)ccc34)cc2)nc1 [GW567143] | 0% | 0% | 44% | 7% | 0% | 5% | 0% | 10% | 0% | 12%
2 | CN(c1ccc2c(c1)nc(NCc1ccccc1)n2C)c1ccnc(Nc2ccc(CS(C)(=O)=O)cc2)n1.Cl [GW811603] | 0% | 79% | 62% | 100% | 36% | 0% | 0% | 0% | 0% | 0%
3 | CCNC(=O)/C=C/c1n[nH]c2cc(Sc3ccccc3C(=O)NC)ccc12 | 17% | 18% | 91.9% | 6% | 3% | 0% | 5% | 0% | 3% | 14%
4 | O=C(Nc1c(F)cccc1F)c1cc(C(=O)c2ccccc2F)c[nH]1 [GSK1326180] | 0% | 0% | 0% | 9% | 0% | 4% | 2% | 20% | 11% | 14%
5 | CN(c1ccc(NC(=O)N2CCN(CCCN3CCOCC3)CC2)cc1)c1ccnc(Nc2ccc(CS(C)(=O)=O)cc2)n1.Cl [GW830899] | 0% | 0% | 39% | 23% | 0% | 0% | 43% | 0% | 0% | 0%
6 | COc1cccc(NC(=O)NCCNc2ccnc(Nc3ccc(F)cc3)n2)c1 [GSK1379879] | 0% | 0% | 4% | 0% | 18% | 5% | 20% | 12% | 0% | 0%
7 | CCOc1nccc(-c2c(-c3ccc(F)cc3)ncn2C2CCNCC2)n1 [SB-249175] | 24% | 23% | 26% | 20% | 5% | 100% | 5% | 10% | 38% | 35%
8 | CN(C)CCNS(=O)(=O)c1ccc(-c2ccnc3[nH]ccc23)cc1 [GSK977620] | 0% | 0% | 1% | 83% | 88% | 82% | 21% | 62% | 0% | 10%
9 | Cc1ccc(NC(=O)c2ccnc(N3CCCCC3)c2)cc1-c1ccc(C(=O)NCC2CC2)cc1 [GW775610] | 0% | 0% | 24% | 9% | 9% | 0% | 6% | 2% | 0% | 0%
